Measurements reported in PubChem BioAssay (NCATS).
Results filed as inconclusive are left out. The source made the active and inactive calls. Calls follow the shape of the dose curve; as a rule, active = well fitted inhibition curve with a large enough effect; inconclusive = small, poorly fitted or top-dose-only effect; inactive = flat fitted curve, though single readings scatter.

How the values were obtained:
Assay in all cases: qHTS profiling for inhibitors of Plasmodium falciparum proliferation (AID 504749); also: nearly all actives have a fitted effect of over 60% in size
Conditions in all cases: P. falciparum in erythrocytes, SYBR Green DNA, 72 h; series mostly up to 28.7 µM
P93_24 = system: P93_24
Method in brief: (§1)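 Each compound contacts P. falciparum-infected red blood cells for 72 h at 37 C; lysis buffer (Tris, EDTA, saponin, Triton X, SYBR Green I) is added and fluorescence measured next morning; values normalized to controls.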

P94_40 = system: P94_40
Method in brief: as §1

PAD = system: PAD
Method in brief: as §1

PC15 = system: PC15
Method in brief: as §1

PC26 = system: PC26
Method in brief: as §1

PC49 = system: PC49
Method in brief: as §1

SC27B = system: SC27B
Method in brief: as §1

TAB109 = system: TAB109
Method in brief: as §1

TAB113 = system: TAB113
Method in brief: as §1

TAB165 = system: TAB165
Method in brief: as §1

Measured: Potency
Potency is read from the fitted curve at half-maximal effect.

CC(C)[C@H](N)C(=O)OCCOCn1cnc2c(=O)[nH]c(N)nc21
inactive: all assays above

Cc1ncc([N+](=O)[O-])n1CC(C)O (stereo not given)
inactive: all assays above

CCC(C)(Oc1ccc(C2(c3ccc(OC(C)(CC)C(=O)O)cc3)CCCCC2)cc1)C(=O)O (stereo not given)
not listed: TAB109
inactive: all other assays above

O=C(NCCO[N+](=O)[O-])c1cccnc1
inactive: all assays above

O=C(NC(Cc1cc(=O)[nH]c2ccccc12)C(=O)O)c1ccc(Cl)cc1 (stereo not given)
inactive: all assays above

CCCCN(CCCC)CCC(O)c1cc2c(Cl)cc(Cl)cc2c2cc(C(F)(F)F)ccc12 (stereo not given)
active: P93_24 0.0056 µM | P94_40 0.0032 µM | PAD 0.0045 µM | PC15 0.0089 µM | PC26 0.0102 µM | SC27B 0.0126 µM | TAB109 0.0071 µM | TAB113 0.0079 µM | TAB165 0.0079 µM

O=P(O)(O)C(O)(Cn1ccnc1)P(=O)(O)O
inactive: all assays above

O=C(O)c1cccc(-c2noc(-c3ccccc3F)n2)c1
inactive: all assays above

CC(S)C(=O)NCC(=O)O (stereo not given)
inactive: all assays above

COC(=O)C1=C(C)NC(C)=C(C(=O)OCCCN2CCC(c3ccccc3)(c3ccccc3)CC2)C1c1cccc([N+](=O)[O-])c1 (stereo not given)
active: P93_24 3.98 µM | P94_40 4.47 µM | PAD 10 µM | PC15 11.2 µM | PC26 6.01 µM | SC27B 3.55 µM | TAB109 5.01 µM | TAB113 2.51 µM | TAB165 2.82 µM

CCCCc1ccc2nc(NC(=O)OC)[nH]c2c1
inactive: all assays above

CNC[C@H](O)c1ccc(O)c(O)c1
inactive: all assays above

C[C@]12CCC(=O)C=C1CC[C@@H]1[C@H]2[C@@H](O)C[C@@]2(C)[C@H]1CC[C@]2(O)C(=O)CO
inactive: all assays above

CN(C)CCc1c[nH]c2ccc(Cn3cncn3)cc12
not listed: TAB109
inactive: all other assays above

CC(C)(S)[C@@H](N)C(=O)O
inactive: all assays above

Nc1cccc2c1CN(C1CCC(=O)NC1=O)C2=O (stereo not given)
inactive: all assays above

CN(C)C(=O)COC(=O)Cc1ccc(OC(=O)c2ccc(N=C(N)N)cc2)cc1
inactive: all assays above

CC1(C)NC(=O)N(c2ccc([N+](=O)[O-])c(C(F)(F)F)c2)C1=O
inactive: all assays above

CNC[C@@H](O)[C@@H](O)[C@H](O)[C@H](O)CO
inactive: all assays above

Cc1cc(=O)c2c(O)c3c(O)cc(=O)c4c3c3c(cc(O)c1c23)C(C)(C)C=4O
active: P93_24 2.24 µM | P94_40 2 µM | PAD 2.51 µM | PC15 3.98 µM | PC49 7.94 µM | SC27B 1.58 µM | TAB109 2.24 µM | TAB113 1.58 µM | TAB165 1.78 µM

O=C(OC1C[C@H]2CC[C@@H](C1)[N+]21CCCC1)C(O)(c1ccccc1)c1ccccc1 (stereo not given in full)
active: P93_24 2.24 µM | P94_40 4.47 µM | TAB109 3.55 µM | TAB165 3.98 µM
inactive: PC15 | PC49

Cc1cc(=O)oc2cc(O)ccc12
active: PC15 1.12 µM | TAB113 1 µM
inactive: P93_24 | P94_40 | PAD

Nc1nc(Cl)nc2c1ncn2[C@H]1C[C@H](O)[C@@H](CO)O1
not listed: PC26
inactive: all other assays above

COC1=C(OC)C(=O)C(CCCCCCCCCCO)=C(C)C1=O
not listed: P94_40 | TAB113 | TAB165
inactive: all other assays above

Nc1ccn([C@@H]2O[C@H](CO)[C@@H](O)C2O)c(=O)n1 (stereo not given in full)
not listed: PC26
inactive: all other assays above

CN(c1nccc(=O)[nH]1)C1CCN(c2nc3ccccc3n2Cc2ccc(F)cc2)CC1
inactive: P93_24 | PAD | PC49 | SC27B | TAB113 | TAB165

CCCCC(CC)COC(=O)C(C#N)=C(c1ccccc1)c1ccccc1 (stereo not given)
active: SC27B 8.91 µM | TAB165 8.91 µM
inactive: PAD | PC26 | PC49

CCN(CCO)CCCC(C)Nc1ccnc2cc(Cl)ccc12 (stereo not given)
not listed: PC15
inactive: all other assays above

COc1ccc2cc([C@H](C)C(=O)O)ccc2c1
not listed: P93_24
inactive: all other assays above

Cc1nc(Nc2ncc(C(=O)Nc3c(C)cccc3Cl)s2)cc(N2CCN(CCO)CC2)n1
inactive: TAB109 | TAB113
active: TAB165 12.6 µM

Cc1cc2c(s1)Nc1ccccc1N=C2N1CCN(C)CC1
not listed: PC26
inactive: all other assays above

Cc1ccc(NC(=O)c2ccc(CN3CCN(C)CC3)cc2)cc1Nc1nccc(-c2cccnc2)n1
active: P93_24 10 µM | P94_40 11.2 µM | PAD 10 µM | PC26 15.1 µM | TAB109 10 µM | TAB113 12.6 µM | TAB165 11.2 µM

c1ccc2[nH]c(-c3cscn3)nc2c1
not listed: PC26
inactive: all other assays above

N=C(N)c1ccc2cc(OC(=O)c3ccc(N=C(N)N)cc3)ccc2c1
inactive: PAD

Cc1cc(C2CCCCC2)n(O)c(=O)c1
active: P93_24 3.16 µM | PC15 3.16 µM | TAB165 3.16 µM
inactive: PC49

CCC[C@@H]1C[C@@H](C(=O)N[C@@H]([C@H]2O[C@H](SC)[C@H](O)[C@@H](O)[C@H]2O)[C@@H](C)O)N(C)C1
inactive: PAD | PC15 | PC49 | TAB113

CC(C)c1ccc2oc3nc(N)c(C(=O)O)cc3c(=O)c2c1
not listed: PAD | SC27B | TAB113
inactive: all other assays above

O=C(O)c1cn(-c2ccc(F)cc2)c2cc(N3CCNCC3)c(F)cc2c1=O
inactive: PAD | PC15 | PC26 | PC49 | SC27B | TAB113

NNc1nncc2ccccc12
inactive: PC49
active: P93_24 3.98 µM | P94_40 3.55 µM

CN(C)c1ccc2nc3ccc(=[N+](C)C)cc-3sc2c1
inactive: PC49
active: P93_24 0.0316 µM | P94_40 0.0447 µM | PAD 0.0316 µM | PC26 0.0675 µM | SC27B 0.0631 µM | TAB109 0.0501 µM | TAB113 0.0501 µM | TAB165 0.0708 µM

O=C1CCc2ccc(OCCCCN3CCN(c4cccc(Cl)c4Cl)CC3)cc2N1
active: P93_24 10 µM
inactive: PC26 | PC49

COCCCOc1ccnc(CS(=O)c2nc3ccccc3[nH]2)c1C (stereo not given)
active: PC26 19 µM
not listed: P93_24 | PAD | TAB165
inactive: all other assays above

CN1CCC(=C2c3ccccc3CCc3sccc32)CC1
active: PC49 8.91 µM | TAB165 4.47 µM

CC1=C(C)C(=O)C(C(CCCCCC(=O)O)c2ccccc2)=C(C)C1=O (stereo not given)
not listed: PC26 | SC27B | TAB165
inactive: all other assays above

CC[C@]1(O)C[C@H]2CN(CCc3c([nH]c4ccccc34)[C@@](C(=O)OC)(c3cc4c(cc3OC)N(C=O)[C@H]3[C@@](O)(C(=O)OC)[C@H](OC(C)=O)[C@]5(CC)C=CCN6CC[C@]43[C@@H]65)C2)C1
active: P94_40 3.16 µM | SC27B 1.58 µM | TAB109 2 µM | TAB113 2.51 µM
inactive: PC15 | PC49

Cc1c(C(=O)NN2CCCCC2)nn(-c2ccc(Cl)cc2Cl)c1-c1ccc(Cl)cc1
active: P93_24 10 µM | P94_40 11.2 µM | PC26 16.9 µM | SC27B 10 µM | TAB165 10 µM

O=C1c2ccccc2-c2n[nH]c3cccc1c23
not listed: PC26
inactive: all other assays above

CCCCCCCCOc1ccccc1C(=O)Nc1ccc(C(=O)OCC[N+](C)(CC)CC)cc1
active: P93_24 12.6 µM | TAB109 7.94 µM | TAB113 10 µM | TAB165 6.31 µM
